Publication PMC4336329 (PLoS ONE, 2015)
Among all 310,000 compounds or so, about 14,000 (4.5%) showed an effect of 50% or more. The effect is printed as a negative number. For the sample, strong results were picked, then their nearest neighbours and some compounds at random.

molecular target: human ether-à-go-go-related gene (hERG) potassium channel (human, UniProt Q12809); assay: primary screen, population patch clamp on CHO cells stably expressing hERG; higher = less effect of the substance
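Also: peak tail current of the secondary pulse compared with the same well before compound.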

Chain of human ether-à-go-go-related gene (hERG) potassium channel (Q12809 whole entry, looked up): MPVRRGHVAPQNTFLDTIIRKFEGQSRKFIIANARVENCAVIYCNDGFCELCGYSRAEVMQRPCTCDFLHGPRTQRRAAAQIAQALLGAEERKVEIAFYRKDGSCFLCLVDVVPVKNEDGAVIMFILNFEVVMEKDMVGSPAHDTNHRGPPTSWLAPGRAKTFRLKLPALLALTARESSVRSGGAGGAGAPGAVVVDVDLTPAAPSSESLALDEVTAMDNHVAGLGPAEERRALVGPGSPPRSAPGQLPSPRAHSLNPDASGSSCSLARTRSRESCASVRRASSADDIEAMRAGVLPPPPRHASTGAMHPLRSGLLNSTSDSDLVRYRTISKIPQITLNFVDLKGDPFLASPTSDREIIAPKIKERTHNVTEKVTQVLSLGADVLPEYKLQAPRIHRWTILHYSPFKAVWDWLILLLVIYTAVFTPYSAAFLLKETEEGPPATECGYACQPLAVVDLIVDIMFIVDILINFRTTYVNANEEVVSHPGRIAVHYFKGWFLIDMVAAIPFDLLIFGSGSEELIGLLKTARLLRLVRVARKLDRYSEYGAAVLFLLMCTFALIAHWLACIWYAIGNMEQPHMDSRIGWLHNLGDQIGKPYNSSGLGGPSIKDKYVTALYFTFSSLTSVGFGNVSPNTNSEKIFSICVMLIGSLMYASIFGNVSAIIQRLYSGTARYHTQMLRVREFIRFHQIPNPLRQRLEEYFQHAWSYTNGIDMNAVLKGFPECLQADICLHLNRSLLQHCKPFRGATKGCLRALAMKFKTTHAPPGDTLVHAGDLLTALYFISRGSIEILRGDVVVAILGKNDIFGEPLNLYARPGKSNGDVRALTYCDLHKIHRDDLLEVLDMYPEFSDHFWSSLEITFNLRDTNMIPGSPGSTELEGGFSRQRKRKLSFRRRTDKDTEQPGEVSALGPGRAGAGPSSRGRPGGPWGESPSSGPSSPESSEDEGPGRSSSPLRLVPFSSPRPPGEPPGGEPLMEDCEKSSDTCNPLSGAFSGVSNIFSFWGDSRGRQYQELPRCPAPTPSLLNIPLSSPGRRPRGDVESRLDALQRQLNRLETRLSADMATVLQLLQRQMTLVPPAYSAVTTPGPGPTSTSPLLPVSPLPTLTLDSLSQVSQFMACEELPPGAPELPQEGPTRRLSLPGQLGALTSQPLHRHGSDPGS

Row | SMILES | hERG current change (%, negative = inhibition) at 10uM
1 | CCOC(=O)C1CCN(C2CC(=O)N(c3cccc(Cl)c3)C2=O)CC1 (centres unmarked) | -12%
2 | O=C(Oc1coc(CSc2ncccn2)cc1=O)c1ccccc1[N+](=O)[O-] | 14.4%
3 | CCOc1ccc(OCC)c(S(=O)(=O)N2CCCCC2C)c1 (centres unmarked) | -52.2%
4 | Cc1ccc2nc3c(cc(C(=O)NCCN4CCOCC4)c(=N)n3CCCN3CCOCC3)c(=O)n2c1 | -7.16%
5 | Cc1cc(N2CCN(C)CC2)nc2ccc(NC(=S)NCCN3CCc4ccccc4C3)cc12 | -23.7%
6 | COc1cccc(NC(=O)CN2CCc3ccccc3C2)c1 | 10.3%
7 | CCCCn1c(-c2cccnc2)nc2cc3[nH]c(=O)c(C(C)C)nc3cc21 | -50.4%
8 | O=C(Nc1ccc2c(c1)OCO2)NC1CCN(Cc2ccccc2)CC1 | -24.8%
9 | COc1cc(/C=C/C(=O)OCC(=O)Nc2sc3c(c2C#N)CCC(C)C3)ccc1OCC#N (centres unmarked) | 12.1%
10 | CCOC(=O)N1CCN(C(=O)c2cnc3n(c2=O)CCS3)CC1 | 7.34%
11 | Cc1ccc(S(=O)(=O)N2CCN(C(=O)CCC(=O)NC3CCCc4ccccc43)CC2)cc1 (centres unmarked) | -17.3%
12 | COc1ccc(Cl)cc1NC(=O)CN(C)C(=O)c1cccc(-n2cnnn2)c1 | -53.6%
13 | FC(F)(F)c1cccc(Cc2noc(CN3CCCC(CN4CCCC4)C3)n2)c1 (centres unmarked) | -45.5%
14 | CCCc1cc(=O)oc2cc(C)cc(OCC(=O)NCCCn3ccnc3)c12 | -76.4%
15 | Cc1c(C(C)C)c(=O)n(-c2ccc(S(=O)(=O)N3CCOCC3)cc2)n1C | 17.4%
16 | COc1ccc(CC(=O)NCC2CCCN(Cc3ccc(SC)cc3)C2)cc1 (centres unmarked) | -67.5%
17 | CC(C)n1cc(CN2CCCC(C(=O)Nc3ccccc3Oc3cccnc3)C2)cn1 (centres unmarked) | -42.4%
18 | COCCn1c(SCC#N)nnc1-c1ccc2c(c1)OCO2 | -24.2%
19 | COc1cc(CCC(=O)Nc2ccc(Cl)c(C(F)(F)F)c2)cc(OC)c1OC | 13.1%
20 | CCOc1cccc(N2C(=O)CC(N(CCc3ccc(OC)c(OC)c3)C(=O)CC)C2=O)c1 (centres unmarked) | 24.9%
21 | CCOC(=O)c1cccc(NC(=O)c2ccc(F)cc2F)c1 | -16.1%

Row | SMILES | hERG current change (%, negative = inhibition) at 10uM
22 | Cc1ccccc1N1CCN(C2CCCN(C(=O)c3cc[n+]([O-])cc3)C2)CC1 (centres unmarked) | 9.87%
23 | CCn1cc(CN2CCC(C(=O)Nc3cccc(-c4cccc(OC)c4)c3)CC2)cn1 | -49.8%
24 | CCCNC(=O)c1ccc2nc(-c3ccccc3)c(-c3ccccc3)nc2c1 | 9.38%
25 | CCOc1ccccc1C(=O)Nc1cnn(Cc2ccc(F)cc2)c1 | -58.8%
26 | CCS(=O)(=O)c1nc(S(=O)(=O)c2ccc(Cl)cc2)c(N2CCCC2)s1 | 10.5%
27 | COc1ccc(N(CC(O)CN2CCOCC2)S(=O)(=O)c2ccccc2)cc1 (centres unmarked) | -12.1%
28 | CCC(=NCCN1CCOCC1)c1c(O)n(C2CCCCC2)c(=O)[nH]c1=O | -6.76%
29 | N#Cc1sc2nc(-c3cccs3)cc(-c3ccc(Cl)cc3)c2c1N | -2.05%
30 | O=C(NCc1ccco1)C1CCN(S(=O)(=O)Cc2ccccc2)CC1 | -5.29%
31 | CCNC(=O)CSc1nnc(-c2ccccc2)n1-c1ccc(OCC)cc1 | -62.8%
32 | CN1CCN(C(=O)C2CCCN(S(=O)(=O)c3ccc(Br)cc3)C2)CC1 (centres unmarked) | -5.87%
33 | COc1ccccc1N1CCN(C(=O)c2sc3nc(-c4ccccc4)cn3c2C)CC1 | -35%
34 | OCCC1CN(Cc2cnc(-c3ccccc3)s2)CCN1CCc1ccccc1 (centres unmarked) | -71.2%
35 | [Cl-].c1ccc(CC[C@@H]2CC[C@@H](CCc3ccccc3)N2)cc1 | -66%
36 | O=C(O)c1ccc(CSc2nnc(-c3ccco3)o2)cc1 | 2.07%
37 | CCN1CCCC1CNC(=O)c1ccc(Sc2ccc(F)cc2)c([N+](=O)[O-])c1 (centres unmarked) | -66.5%
38 | O=C(COc1ccc2ccccc2c1)N1CCN(C(=O)c2ccc([N+](=O)[O-])cc2)CC1 | -76.5%
39 | C=CCN1C(=O)C2C(C(=O)NCc3ccccc3)C3(C)C=CC2(O3)C1C(=O)NC(C)(C)C (centres unmarked) | 19.5%
40 | Cc1cccc(NC(=S)N(CCN(C)C)Cc2cc3cc(C)ccc3[nH]c2=O)c1 | -16.5%
41 | COc1ccc(Cl)cc1C(=O)Nc1ccccc1N1CCN(C(=O)C(C)C)CC1 | -74%
42 | COc1cc(NC(=O)c2cc3ccccc3o2)c(OC)cc1Br | 5.55%

Row | SMILES | hERG current change (%, negative = inhibition) at 10uM
43 | COCC1CCCCN1C(=O)c1cccc(OC2CCN(S(C)(=O)=O)CC2)c1 (centres unmarked) | 14.7%
44 | CCOc1ccc(OCc2cccc(C(=O)N3CCCC3)c2)cc1 | -11.6%
45 | COc1ccc2nc(NCc3ccccc3)[nH]c2c1 | -25.4%
46 | CCC1CCc2sc(C(=O)N(C)CC(=O)Nc3ccc(OC)cc3)cc2C1 (centres unmarked) | -18.2%
47 | CCn1c(SCC(=O)Nc2ccc(C)cc2)nnc1-c1cnccn1 | -31.8%
48 | COc1cccc(CNC(=O)CCC2CCCN(Cc3cc(Cl)ccc3O)C2)c1 (centres unmarked) | -60.6%
49 | Cc1cc(C)n(-c2cc(N3CCN(S(=O)(=O)c4ccc(Cl)cc4)CC3)ccc2[N+](=O)[O-])n1 | -32.8%
50 | O=C(NCC(c1ccco1)N1CCc2ccccc2C1)C(=O)Nc1ccc(F)cc1F (centres unmarked) | -0.136%
51 | CCn1c(N2CCN(C(=S)NC)CC2)nc2ccccc21 | -30.2%
52 | COC(=O)c1cccc(NC(=O)CN2CCN(Cc3ccccc3)CC2)c1 | -16%
53 | CCn1cc(C(=O)NCC(C)C)c(=O)c2cc(F)c(N3CCN(C(=O)c4ccco4)CC3)cc21 | -59.9%
54 | COc1ccc(S(=O)(=O)N2CCCC2)cc1C(=O)O | 30.4%
55 | COc1cccc(C2=CC(=O)C[C@H](c3ccc(Cl)cc3)C2)c1 | 15.4%
56 | Cc1ccc(C)c(N2CC(C(=O)O)CC2=O)c1 (centres unmarked) | -2.08%
57 | Cc1cc(OCC(=O)N2CCN(c3ccc(F)cc3)CC2)c2c(C)cc(=O)oc2c1 | 10.7%
58 | COCc1c(C(=O)N/N=C(\C)c2ccncc2)nnn1-c1nonc1N | 7.11%
59 | COc1ccc(OC)c2[nH]c(C(=O)N3CCC(C(=O)O)CC3)cc12 | 24.6%
60 | CCOC(=O)c1cccc(NC(=O)CSc2nnc(COc3ccc(Cl)cc3)o2)c1 | 16.3%
61 | COc1ccc(C(=O)C2CN(c3ccccc3)CC2c2ccc(Cl)cc2)cc1 (centres unmarked) | -4.84%
62 | CSc1ncc(C(=O)Nc2cccc(Cl)c2)c(C)n1 | 10.9%
